Several values for one entry are separate records, joined by “and”; a condition that tells them apart may be missing. Equal entries are not always repeated. Hit rate of the full screen: of about 5,500 compounds, about 2,000 (36%) were called active. Another 18% or so got no clear call; they are omitted. No stated cut-off is given here; in the data, active means normalized growth mostly below about 0.91 (no sharp cut-off); inconclusive means no clear call, values can overlap the other calls; inactive means mostly above about 0.92. This is one part of the list.
Assay: chemical genetic growth profiling, strain panel (AID 1159580);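 further: tested at 20 µM; growth read once vehicle control cultures reached saturation at 30 °C; 1 = growth at the plate median or of vehicle wells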
Conditions: S. cerevisiae deletion strains, growth OD

Measured: normalized growth

CC(CCC(=O)O)[C@H]1CCC2C3C(C[C@H](O)[C@@]21C)[C@@]1(C)CC[C@@H](O)C[C@H]1C[C@H]3O (some centres not stated)
inactive: locus YAL013W, strain DEP1, stronger effect = lower value 1.01 | locus YAL021C, strain ccr4, stronger effect = lower value 1.08 | locus YAL026C, strain drs2, stronger effect = lower value 1.03 | locus YAL030W, strain snc1, stronger effect = lower value 1.01 | locus YBL061C, strain skt5, stronger effect = lower value 1 | locus YBR009C, strain hhf1, stronger effect = lower value 1.05 | locus YBR021W, strain FUR4, stronger effect = lower value 0.995 | locus YBR023C, strain chs3, stronger effect = lower value 1.01 | locus YBR171W, strain sec66, stronger effect = lower value 1.02 | locus YBR229C, strain ROT2, stronger effect = lower value 1.01 | locus YBR231C, strain swc5, stronger effect = lower value 1 | locus YBR279W, strain paf1, stronger effect = lower value 1.02 | locus YCL011C, strain gbp2, stronger effect = lower value 1.02 | locus YCL016C, strain dcc1, stronger effect = lower value 1 | locus YCL029C, strain bik1, stronger effect = lower value 1.02 | locus YCL061C, strain MRC1, stronger effect = lower value 1.01 | locus YCL069W, strain vba3, stronger effect = lower value 1.02 | locus YCR088W, strain abp1, stronger effect = lower value 1.01 | locus YDL005C, strain med2, stronger effect = lower value 1.01 | locus YDL035C, strain GPR1, stronger effect = lower value 1.03 | locus YDL040C, strain nat1, stronger effect = lower value 1.02 | locus YDL074C, strain BRE1, stronger effect = lower value 1.02 | locus YDL101C, strain DUN1, stronger effect = lower value 1.02 | locus YDL185W, strain tfp1, stronger effect = lower value 1 | locus YDL192W, strain arf1, stronger effect = lower value 1.01 | locus YDR001C, strain nth1, stronger effect = lower value 1.02 | locus YDR069C, strain doa4, stronger effect = lower value 1.02 | locus YDR101C, strain arx1, stronger effect = lower value 0.985 | locus YDR137W, strain rgp1, stronger effect = lower value 0.991 | locus YDR159W, strain sac3, stronger effect = lower value 1.03 | locus YDR162C, strain NBP2, stronger effect = lower value 1.02 | locus YDR195W, strain ref2 1.03 | locus YDR297W, strain sur2, stronger effect = lower value 0.998 | locus YDR318W, strain mcm21, stronger effect = lower value 1.01 | locus YDR334W, strain swr1, stronger effect = lower value 1.03 | locus YDR335W, strain msn5, stronger effect = lower value 0.986 | locus YDR388W, stronger effect = lower value 1 | locus YDR392W, strain spt3, stronger effect = lower value 0.958 | locus YDR502C, strain sam2, stronger effect = lower value 1.01 | locus YEL003W, strain gim4, stronger effect = lower value 1.02 | locus YEL037C, strain rad23, stronger effect = lower value 1.03 | locus YEL061C, strain CIN8 (second series), stronger effect = lower value 1.02 | locus YEL061C, strain CIN8, stronger effect = lower value 1.03 | locus YER015W, strain faa2, stronger effect = lower value 0.982 | locus YER016W, strain bim1, stronger effect = lower value 0.99 | locus YER110C, stronger effect = lower value 1 | locus YER111C, strain swi4, stronger effect = lower value 1.03 | locus YER155C, strain BEM2 (second series), stronger effect = lower value 1.02 | locus YER155C, strain BEM2, stronger effect = lower value 1.01 | locus YER167W, strain BCK2, stronger effect = lower value 1.02 | locus YFR010W, strain ubp6, stronger effect = lower value 1.03 | locus YGL078C, strain dbp3, stronger effect = lower value 1.01 | locus YGL086W, strain mad1, stronger effect = lower value 1 | locus YGL167C, strain pmr1, stronger effect = lower value 0.995 | locus YGL173C, strain kem1, stronger effect = lower value 1.04 | locus YGL227W, strain vid30, stronger effect = lower value 1.01 | locus YGL240W, strain doc1, stronger effect = lower value 1.01 | locus YGL248W, strain PDE1, stronger effect = lower value 1.02 | locus YGL253W, strain hxk2, stronger effect = lower value 1.02 | locus YGR135W, strain pre9, stronger effect = lower value 0.993 | locus YGR252W, strain gcn5, stronger effect = lower value 0.965 | locus YHR013C, strain ard1, stronger effect = lower value 1.03 | locus YHR027C, strain rpn1, stronger effect = lower value 0.994 | locus YHR030C, strain SLT2, stronger effect = lower value 1.01 and 0.992 | locus YHR079C, strain IRE1 (second series), stronger effect = lower value 1 | locus YHR079C, strain IRE1, stronger effect = lower value 0.975 | locus YHR094C, strain hxt1, stronger effect = lower value 1 | locus YHR129C, strain ARP1, stronger effect = lower value 1.02 | locus YHR142W, strain chs7, stronger effect = lower value 1.05 | locus YHR200W, strain rpn10, stronger effect = lower value 0.994 | locus YIL066C, strain RNR3, stronger effect = lower value 1 | locus YIL073C, strain SPO22, stronger effect = lower value 1 | locus YIL125W, strain kgd1, stronger effect = lower value 1.01 | locus YIR030C, strain dcg1, stronger effect = lower value 1 | locus YJL092W, strain hpr5, stronger effect = lower value 1.01 | locus YJL095W, strain BCK1 (second series), stronger effect = lower value 1.01 | locus YJL095W, strain BCK1, stronger effect = lower value 1.02 and 0.977 | locus YJL115W, strain asf1, stronger effect = lower value 1.03 | locus YJL129C, strain trk1, stronger effect = lower value 1.05 | locus YJL134W, strain LCB3, stronger effect = lower value 1.01 | locus YJL154C, strain vps35, stronger effect = lower value 1.02 | locus YJL164C, strain tpk1, stronger effect = lower value 1.06 | locus YJL166W, strain qcr8, stronger effect = lower value 1.03 | locus YJL168C, strain set2, stronger effect = lower value 1.01 | locus YJL187C, strain SWE1 (second series), stronger effect = lower value 1.01 | locus YJL187C, strain SWE1, stronger effect = lower value 1.01 | locus YJR043C, strain POL32, stronger effect = lower value 0.994 | locus YJR066W, strain TOR1, stronger effect = lower value 0.93 | locus YKL009W, strain mrt4, stronger effect = lower value 0.959 | locus YKL068W, stronger effect = lower value 1.02 | locus YKL085W, strain MDH1 (second series), stronger effect = lower value 1 | locus YKL085W, strain MDH1, stronger effect = lower value 1 | locus YKL160W, strain elf1, stronger effect = lower value 0.995 | locus YKR001C, strain vps1, stronger effect = lower value 1.01 | locus YKR026C, strain gcn3, stronger effect = lower value 1.02 | locus YKR091W, strain srl3, stronger effect = lower value 1.02 | locus YLL001W, strain dnm1, stronger effect = lower value 0.989 | locus YLL026W, stronger effect = lower value 1.01 | locus YLL041C, strain sdh2, stronger effect = lower value 1.02 | locus YLR027C, strain aat2, stronger effect = lower value 1.02 | locus YLR039C, strain RIC1, stronger effect = lower value 1.09 | locus YLR058C, strain SHM2, stronger effect = lower value 1.02 | locus YLR102C, strain apc9, stronger effect = lower value 0.998 | locus YLR113W, strain HOG1, stronger effect = lower value 0.983 | locus YLR221C, strain rsa3, stronger effect = lower value 1.01 | locus YLR258W, strain gsy2, stronger effect = lower value 1.04 | locus YLR262C, strain YPT6 (second series), stronger effect = lower value 1.05 | locus YLR262C, strain YPT6, stronger effect = lower value 1.11 | locus YLR268W, strain sec22, stronger effect = lower value 0.986 | locus YLR320W, strain mms22, stronger effect = lower value 1.03 | locus YLR330W, strain CHS5, stronger effect = lower value 1.01 | locus YLR342W, strain FKS1 (second series), stronger effect = lower value 1.01 | locus YLR342W, strain FKS1, stronger effect = lower value 1 | locus YLR357W, strain rsc2, stronger effect = lower value 1.01 | locus YLR370C, strain arc18, stronger effect = lower value 0.999 | locus YLR371W, strain rom2, stronger effect = lower value 1 | locus YLR384C, strain iki3, stronger effect = lower value 0.991 | locus YLR418C, strain cdc73, stronger effect = lower value 0.994 | locus YML016C, strain PPZ1, stronger effect = lower value 1.03 | locus YML032C, strain rad52, stronger effect = lower value 0.995 | locus YML120C, strain ndi1, stronger effect = lower value 0.998 | locus YML124C, strain tub3, stronger effect = lower value 1.01 | locus YMR058W, strain fet3, stronger effect = lower value 1.03 | locus YMR078C, strain ctf18, stronger effect = lower value 1 | locus YMR125W, strain sto1, stronger effect = lower value 1.02 | locus YMR129W, stronger effect = lower value 0.991 | locus YMR205C, strain PFK2, stronger effect = lower value 1.02 | locus YMR223W, strain ubp8, stronger effect = lower value 1.02 | locus YMR231W, strain pep5, stronger effect = lower value 1.02 | locus YMR307W, strain GAS1, stronger effect = lower value 0.983 | locus YNL067W, strain RPL9B, stronger effect = lower value 1.02 | locus YNL071W, strain lat1, stronger effect = lower value 1.03 | locus YNL128W, strain TEP1, stronger effect = lower value 1.02 | locus YNL183C, strain NPR1, stronger effect = lower value 0.925 | locus YNL209W, strain ssb2, stronger effect = lower value 0.993 | locus YNL233W, strain BNI4, stronger effect = lower value 1.01 | locus YNL248C, strain rpa49, stronger effect = lower value 1.02 | locus YNL250W, strain rad50, stronger effect = lower value 1.01 | locus YNL271C, strain bni1, stronger effect = lower value 1 | locus YNL298W, strain CLA4, stronger effect = lower value 0.999 | locus YNL307C, strain MCK1, stronger effect = lower value 1 | locus YNL322C, strain KRE1 (second series), stronger effect = lower value 1.01 | locus YNR049C, strain mso1, stronger effect = lower value 0.986 | locus YNR052C, strain pop2, stronger effect = lower value 1.03 | locus YOL006C, strain TOP1, stronger effect = lower value 1.07 | locus YOL012C, strain htz1 1.17 | locus YOL147C, strain pex11, stronger effect = lower value 1.01 | locus YOR001W, strain rrp6, stronger effect = lower value 1.02 | locus YOR061W, strain CKA2, stronger effect = lower value 1.02 | locus YOR069W, strain VPS5, stronger effect = lower value 1.02 | locus YOR070C, strain gyp1, stronger effect = lower value 1 | locus YOR080W, strain dia2, stronger effect = lower value 1.01 | locus YOR083W, strain WHI5, stronger effect = lower value 1.01 | locus YOR106W, strain vam3, stronger effect = lower value 1.07 | locus YOR136W, strain idh2, stronger effect = lower value 1.01 | locus YOR144C, strain elg1, stronger effect = lower value 1 | locus YOR184W, strain ser1, stronger effect = lower value 1 | locus YOR231W, strain MKK1, stronger effect = lower value 0.981 | locus YOR265W, strain rbl2, stronger effect = lower value 1 | locus YOR270C, strain vph1, stronger effect = lower value 1.11 | locus YOR290C, strain snf2, stronger effect = lower value 0.982 | locus YOR316C, strain cot1, stronger effect = lower value 1 | locus YPL051W, strain arl3, stronger effect = lower value 1.01 | locus YPL078C, strain atp4, stronger effect = lower value 1.03 | locus YPL106C, strain sse1, stronger effect = lower value 1.01 | locus YPL240C, strain hsp82, stronger effect = lower value 0.996 | locus YPL256C, strain CLN2, stronger effect = lower value 0.957 | locus YPR119W, strain clb2, stronger effect = lower value 1 | locus YPR141C, strain kar3, stronger effect = lower value 1.01 | locus YPR163C, strain tif3, stronger effect = lower value 0.992 | locus YPR167C, strain met16, stronger effect = lower value 1.03 | strain wtn01, stronger effect = lower value 0.993
